Results as given in article PMC4336329 (PLoS ONE, 2015).
The whole screen tested about 310,000 compounds, of which about 14,000 (4.5%) showed an effect of 50% or more. The effect is printed as a negative number. The list comes from a sample in which strong results are over-represented; it also holds similar structures and randomly drawn compounds.

Target: human ether-à-go-go-related gene (hERG) potassium channel (human, UniProt Q12809)
Test: primary screen, population patch clamp on CHO cells stably expressing hERG; higher = less effect of the substance
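Note: peak tail current of the secondary pulse compared with the same well before compound.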

Sequence of human ether-à-go-go-related gene (hERG) potassium channel (Q12809 whole entry, looked up): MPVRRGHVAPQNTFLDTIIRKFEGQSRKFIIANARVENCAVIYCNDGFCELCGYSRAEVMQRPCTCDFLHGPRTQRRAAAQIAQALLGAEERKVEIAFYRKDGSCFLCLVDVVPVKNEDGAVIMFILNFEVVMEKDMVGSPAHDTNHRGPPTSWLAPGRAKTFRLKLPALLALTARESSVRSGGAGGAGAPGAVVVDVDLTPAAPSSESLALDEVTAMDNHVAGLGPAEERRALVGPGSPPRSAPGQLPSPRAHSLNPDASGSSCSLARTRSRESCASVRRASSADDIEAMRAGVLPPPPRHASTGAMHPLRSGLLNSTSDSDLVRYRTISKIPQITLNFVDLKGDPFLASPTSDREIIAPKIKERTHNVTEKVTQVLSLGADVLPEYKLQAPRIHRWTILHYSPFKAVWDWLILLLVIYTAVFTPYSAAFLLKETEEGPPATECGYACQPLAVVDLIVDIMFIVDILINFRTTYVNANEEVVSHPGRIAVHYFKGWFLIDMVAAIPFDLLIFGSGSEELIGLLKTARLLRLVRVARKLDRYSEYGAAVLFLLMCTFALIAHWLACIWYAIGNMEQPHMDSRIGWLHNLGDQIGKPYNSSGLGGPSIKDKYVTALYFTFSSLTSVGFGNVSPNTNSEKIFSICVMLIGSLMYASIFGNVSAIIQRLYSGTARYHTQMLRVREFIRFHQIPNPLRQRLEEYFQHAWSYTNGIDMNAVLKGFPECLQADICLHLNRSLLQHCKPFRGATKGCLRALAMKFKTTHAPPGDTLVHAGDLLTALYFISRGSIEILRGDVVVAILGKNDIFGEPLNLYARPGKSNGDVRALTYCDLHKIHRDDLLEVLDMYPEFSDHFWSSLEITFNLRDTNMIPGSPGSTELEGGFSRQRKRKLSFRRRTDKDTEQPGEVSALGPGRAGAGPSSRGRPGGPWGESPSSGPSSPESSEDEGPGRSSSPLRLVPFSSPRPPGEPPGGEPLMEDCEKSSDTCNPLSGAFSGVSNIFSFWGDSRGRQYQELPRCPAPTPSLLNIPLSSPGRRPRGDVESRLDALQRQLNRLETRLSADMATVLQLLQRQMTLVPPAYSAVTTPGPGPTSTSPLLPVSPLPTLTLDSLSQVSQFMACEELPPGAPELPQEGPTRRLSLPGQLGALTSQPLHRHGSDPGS

SMILES	hERG current change (%, negative = inhibition) at 10uM [%]
Cc1ccccc1CS(=O)(=O)CCC(=O)NCCCN1CCN(c2ccccc2F)CC1	-59.3
NC(=O)C1CCN(Cc2cccc(OCc3ccccc3)c2)CC1.O=C(O)C(=O)O	-12
CN(C)S(=O)(=O)c1cccc(NC(=O)c2sccc2-c2ccccc2)c1	-26.1
O=C(c1ccc2oc(CCc3ccccc3)nc2c1)N1CCC(O)CC1	14.9
COc1ccccc1/C=C/C=N/N1CCN(c2ccccn2)CC1	-2.4
CCOC(=O)N1CCN(c2nnc(-c3ccc(C)cc3)c3ccccc23)CC1	-70.1
O=Nc1ccc(NOC(=O)c2ccccc2)cc1	5.89
COC(=O)c1[nH]c2ccccc2c1NC(=O)C(C)N1CCOCC1 (stereo not drawn)	9.7
CN(C)c1nnnn1-c1ccc(OC(F)(F)F)cc1	-9.73
CN1CCN(CCCNC(=O)Cn2ncc3c4ccccc4n(C)c3c2=O)CC1	12
Cc1[nH]n(-c2ccccc2)c(=O)c1CCO	13.7
CCC(Sc1nc2cc(OC)c(OC)cc2c(=O)n1Cc1ccco1)C(=O)NCCOC (stereo not drawn)	-28.2
COC(=O)c1[nH]c2ccc(C)cc2c1NC(=O)C(C)N1CCN(C2CCCCC2)CC1 (stereo not drawn)	-77
CCOC(=O)c1cc2c(=O)n3ccccc3nc2n(Cc2ccco2)c1=NC(=O)c1ccc(OC)cc1OC	-54.2
OCCC1CN(Cc2cccn2-c2nccs2)CCN1C1CCCCC1 (stereo not drawn)	-37.8
Cc1ccc(C)c2sc(NC(=O)c3nc4ccccc4s3)nc12	2.76
COc1ccc2c3n(nc2c1)CCN=C3c1ccc(C)cc1	-14.3
Fc1ccc2c(c1)nnn2C1CCN(Cc2ccccc2)CC1	-61.4
COc1ccc(CC(=O)N(C)Cc2cccc(OC)c2OC)cc1S(=O)(=O)N1CCOCC1	-5.58
Cc1cc(-c2ccccc2)nc(N2CCN(c3ccccn3)CC2)n1	1.11
COc1ccccc1C(=O)N/C(=C\c1ccc(Br)cc1)C(=O)NCCCO	-34.3

SMILES	hERG current change (%, negative = inhibition) at 10uM [%]
Cc1cc[n+](-c2[nH]c(=O)sc2/C=N/N=C(\[O-])c2ccncc2)cc1	5.61
COc1ccc(N2CCN(C(=O)c3ccc(Br)o3)CC2)cc1	-17
Nc1c(C(=O)CCC(=O)O)oc2ccc(Cl)cc12	-9.4
O=c1c2ccccc2oc2ccc(NCCCn3ccnc3)cc12	9.83
Cc1ccc2nc(Cl)c3cc(C(=O)N(CCN(C)C)Cc4ccco4)sc3c2c1	-39.8
CCOc1ccc(-n2c(C)cc(/C=C3/C(=N)N4C(=NC3=O)SN=C4S(C)(=O)=O)c2C)cc1	-53.4
COc1ccccc1CNS(=O)(=O)c1cc2c3c(c1)CCN3C(=O)CC2	-4.02
Cc1ccccc1C(=O)NCC(c1ccco1)N1CCc2ccccc21 (stereo not drawn)	-55.7
CCOC(=O)C1=c2s/c(=C\c3cccnc3)c(=O)n2C(N)=C(C(=O)OC)C1c1cccnc1 (stereo not drawn)	14.7
O=C(NNc1nc2ccccc2s1)c1ccccc1F	-7.04
COc1ccc(C(CCN2CCCCC2)c2c(O)cc(OC)cc2OC)cc1 (stereo not drawn)	-75.2
Cl.OCCNc1nc(NCc2ccccc2)c2ccccc2n1	-54.6
CC1=C(C(=O)N2CCCC(N3CCN(c4cccc(C(F)(F)F)c4)CC3)C2)OCCO1 (stereo not drawn)	-17.9
CCC1Oc2ccccc2N(CC(=O)NCCCN2CCN(CC)CC2)C1=O (stereo not drawn)	2.97
COc1ccc(CCNC(=O)C2CCN(C(=O)c3ccc(Cl)cc3)CC2)cc1	-12.8
CSc1ccc(-c2nc(CN3CCCCC3c3cccnc3)c(C)o2)cc1 (stereo not drawn)	-19.8
Cc1ccc(Cn2c(C)c3cnn(CC(=O)NC4CCCC4)c(=O)c3c2C)cc1	7.2
CC1(C)Cc2cccc(OCC(O)CNCc3ccccn3)c2O1.Cl (stereo not drawn)	-25.1
CC(=O)Nc1ccc(S(=O)(=O)N(C)CC(=O)Nc2cccc(S(=O)(=O)N3CCCC3)c2)cc1	-8.1
O=[N+]([O-])c1cc(Cl)cc(/C=N/NC(=S)Nc2ccc(S(=O)(=O)N3CCOCC3)cc2)c1O	14.3
NC(=O)CCCSc1nc2ccccc2[nH]1	13.3

SMILES	hERG current change (%, negative = inhibition) at 10uM [%]
CN(C)S(=O)(=O)c1cccc(NC(=O)COC(=O)C2CCN(C(=O)c3ccc(F)cc3)CC2)c1	-50.8
COc1ccc(C(=O)/C=C/N(C)C)cc1OC	7.92
C#CCNc1ccncc1S(=O)(=O)NC(=O)NC(C)C.O=[N+]([O-])O	-1.14
Cc1ccc(NC(=O)CSc2nnc(CSc3nc(C)cc(C)n3)n2Cc2ccco2)c(C)c1	-39.5
COc1cccc(NC(=S)N(CCCN2CCOCC2)C(C)c2cc3ccccc3o2)c1 (stereo not drawn)	-44
O=C(Cn1nc(CNc2ccc(Cl)cc2)[n+]2c1CCCCC2)c1ccc(Cl)cc1.[Br-]	-8.17
Cc1[nH+]csc1CCOC(=O)c1ccc([N+](=O)[O-])cc1.[Cl-]	-35.4
COc1ccc2c(c1)c1nc3ccccc3nc1n2Cc1ccc(OC(C)C)c(OC)c1	-0.905
O=C(CSc1cc(Cl)ccc1Cl)Nc1ccc(N2CCOCC2)cc1	-58.3
O=C(O)Cn1c(SCCOc2ccccc2)nc2ccccc21	0.876
CCN1CCN(c2ccc(NC(=O)c3ccc4c(c3)OCO4)cc2)CC1	-54.5
CC1CC(C)CN(CCOc2cccc(Cl)c2Cl)C1.O=C(O)C(=O)O (stereo not drawn)	-35.9
CC(NC(=O)c1ccccc1SCC(=O)N1CCCC1)c1ccccc1 (stereo not drawn)	-26.1
CCCCOc1ccc(C(=O)N/C(=C/C=C/c2ccccc2)C(=O)NCCO)cc1	-9.18
COc1ccc(NC(=O)c2sc3ncn(CC(=O)N4CCN(c5ccccn5)CC4)c(=O)c3c2C)c(OC)c1	19.5
Cc1ccc(C)c(-c2[nH]ncc2CN2CCCC(CO)(Cc3ccccc3C)C2)c1 (stereo not drawn)	-47.8
CCOc1ccc(CN(C)CC(=O)Nc2cccc(C)c2)cc1OC	-77
Cc1ccc(NC(=O)COC(=O)CCc2ccccc2)c(Cl)c1	27.1
O=C(N/C(=C/c1cccs1)C(=O)N1CCOCC1)c1cccs1	-8.41
CC(C)CN1CCN(Cc2ccc(C#CC(C)(C)O)cc2)CC1CCO (stereo not drawn)	8.57
O=C(N/C(=C\c1ccc(F)cc1)C(=O)N1CCOCC1)c1ccccc1	-32
